Screens from PubChem.
This is a sample that favours compounds with a hit; in the whole collection about 11% have one here.
HTT aggregate – inhibitors of mutant huntingtin aggregate formation in PC12 cells | Potency, µM (top dose mostly 46.1 µM), inactives show at the highest dose activity change, negative = inhibition, hits mostly inhibitors | PC12 HttQ103-GFP aggregates, Acumen cytometry, 40 h | AID 1688 | 1.1% of 220,000 active; also: potency is read from the fitted curve at half-maximal effect; % is scaled to controls: 0 for no effect and ±100 for the full control effect; nearly all actives have a fitted effect of over 60% in size
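Compounds (qHTS titration) were added to PC12 cells expressing an ecdysone-driven HTT exon 1 Q103–GFP fusion after induction with 100 nM tebufenozide. Aggregate formation was measured as GFP objects in cell lysates.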
HTT ATP protect – protects HTT-Q103 PC12 cells, measured by ATP; Potency, µM (highest dose often 56.4 µM), without a hit: cytoprotection (ATP increase), hits mostly activators; PC12 HTT-Q103 induced, cytoprotection, ATP luminescence, 40 h; AID 1471; 0.14% of 230,000 active; also: potency is read from the fitted curve at half-maximal effect; % of control where 0% means no effect; nearly all actives have a fitted effect of over 45% in size
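ATP quantification (ATPlite) reports survival of PC12 cells in which tebufenozide, 100 nM final, switches on Htt exon 1 with 103 glutamines linked to GFP; compounds are titrated.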
PNC inhibitor – inhibitors of perinucleolar compartment assembly; AID 2417; activity change (PNC), negative = inhibition, % at 10 µM; PC3M PTB-GFP, PNC prevalence imaging, 16 h; hits give low values; 3.1% of 140,000 active;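 active = readout at or below -70, meaning at least 70% loss of cells showing the perinucleolar compartment, a nuclear body marking cancer cells; inconclusive = readout between -30 and a set limit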;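 also: plate controls were DMSO wells for no effect and camptothecin positive control wells for full effect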
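PC3M cells stably expressing PTB-GFP, 750–1000 cells/well, treated 16 h at 37 °C with compound (23 nl of library stock), in duplicate. After paraformaldehyde fixation and Hoechst stain, imaged at 20x; PNC prevalence scored by image analysis.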
RGS12 GoLoco inh – blocks human Gai1 binding to RGS12 GoLoco peptide, red readout. Gai1:RGS12 GoLoco peptide FP, rhodamine, 10 min. Potency, µM (titrated, usually from 61.6 µM), for the others: top-dose activity, negative = inhibition, most hits filed as inhibitors. 0.44% of 230,000 active; active = well fitted inhibition curve with a large enough effect, not every such curve was filed as active; inactive = no such curve, though single readings can be large or run the other way; also: potency is read from the fitted curve at half-maximal effect; % is scaled to controls: 0 for no effect and ±100 for the full control effect; nearly all actives have a fitted effect of over 30% in size
HPGD inh – inhibitors of human 15-hydroxyprostaglandin dehydrogenase (HPGD); P15428; purified HPGD, NADH fluorescence kinetic, PGE2 substrate; Potency, µM, for the others: at the top dose activity change, negative = inhibition, actives largely listed as inhibitors; 4.3% of 150,000 active; active = well fitted inhibition curve with a large enough effect, not every such curve was filed as active; inconclusive = small, poorly fitted or top-dose-only effect, or another doubt; inactive = no such curve, though single readings can be large or run the other way; also: potency is read from the fitted curve at half-maximal effect; % is scaled to controls: 0 for no effect and ±100 for the full control effect
Target sequence (P15428 whole entry, looked up): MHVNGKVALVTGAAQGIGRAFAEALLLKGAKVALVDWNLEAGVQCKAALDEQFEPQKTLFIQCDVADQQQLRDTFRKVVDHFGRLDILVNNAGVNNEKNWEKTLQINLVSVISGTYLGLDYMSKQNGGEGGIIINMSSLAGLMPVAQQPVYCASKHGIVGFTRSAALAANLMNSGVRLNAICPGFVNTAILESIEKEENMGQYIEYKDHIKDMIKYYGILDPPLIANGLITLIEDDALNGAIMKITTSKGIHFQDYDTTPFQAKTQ
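NADH formation kinetics: reaction with 30 uM PGE2 and 1 mM NAD+ (final), 20 nM enzyme, Tris-HCl pH 8 with Tween 20, after 15 min compound preincubation at room temperature. Fluorescence change, last versus first of five reads.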
ALDH1A1 inh – inhibitors of human aldehyde dehydrogenase 1A1 | P00352 | Purified ALDH1A1, NADH fluorescence, propionaldehyde substrate | Potency, µM (titrated, usually from 75.3 µM), for inactives: at the highest dose activity, negative = inhibition, most hits filed as inhibitors | 7.3% of 220,000 active; active = well fitted inhibition curve with a large enough effect, not every such curve was filed as active; inconclusive = small, poorly fitted or top-dose-only effect, or another doubt; inactive = no such curve, though single readings can be large or run the other way;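 also: potency is read from the fitted curve at half-maximal effect; plate controls were no enzyme wells and a reference inhibitor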
Target sequence (P00352 whole entry, looked up): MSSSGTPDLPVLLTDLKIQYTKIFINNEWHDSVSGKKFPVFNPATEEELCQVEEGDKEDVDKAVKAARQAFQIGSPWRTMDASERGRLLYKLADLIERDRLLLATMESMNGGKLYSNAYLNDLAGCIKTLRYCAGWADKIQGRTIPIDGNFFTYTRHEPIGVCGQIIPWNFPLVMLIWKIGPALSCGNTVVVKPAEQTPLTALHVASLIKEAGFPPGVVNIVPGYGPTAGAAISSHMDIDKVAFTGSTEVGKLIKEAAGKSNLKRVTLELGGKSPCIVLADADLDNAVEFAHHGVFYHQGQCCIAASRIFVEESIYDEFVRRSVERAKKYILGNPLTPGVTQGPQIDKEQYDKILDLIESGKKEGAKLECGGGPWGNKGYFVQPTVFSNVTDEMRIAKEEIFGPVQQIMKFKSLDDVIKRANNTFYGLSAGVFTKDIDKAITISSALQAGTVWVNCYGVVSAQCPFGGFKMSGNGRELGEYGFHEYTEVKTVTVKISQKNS
The depositor's hits bear a star; u = inconclusive; x = no result shown; ! = repeats disagree; [ ] = remark or other dose. Unless noted, calls follow the shape of the dose curve; as a rule, active = well fitted curve in the direction sought with a large enough effect; inconclusive = small, poorly fitted or top-dose-only effect, or another doubt; inactive = no such curve, though single readings can be large; an effect the other way counts as inactive or inconclusive.

SMILES	HTT aggregate	HTT ATP protect	PNC inhibitor	RGS12 GoLoco inh	HPGD inh	ALDH1A1 inh
O=C(CN1CCc2ccccc2C1)c1cccs1	-9%	5%	u	-12%	-22%	7.9µM*
CCc1ccc(N2C(=O)CN(Cc3sccc3C)C2=S)cc1	-9%	-13%	x	4%	x	-3%
Cc1ccc2c(c1)nnn2C1CCN(C(=O)NC23CC4CC(CC(C4)C2)C3)CC1	2%	11%[10 µM]	27	-10%	-3%	18%
O=[N+]([O-])c1ccc(N2N=C(c3ccco3)CC2c2ccccc2)cc1 (centres undefined)	-6%	-52%	91	60%	-19%	10µM*
CC(C)Cn1cc(C(=O)NCc2cccs2)c2c3ccccc3n(C)c2c1=O	-18%	4%	-6	x	x	1µM*
CC(=O)N1[C@H](Cc2ccccc2)C=C[C@]1(C)C(=O)NCc1cc(F)cc(C(F)(F)F)c1	x	10%	x	3%	-8%	-4%
CCCN1Cc2cccc(C(=O)NCCCOC(C)C)c2C1=O	-1%	-6%	9	4%	-10%	22µM*
COC(=O)N[C@H](c1ccccc1)[C@@]1(C)C[C@@H]1[C@@H](C)C(=O)Nc1ccc2ccccc2c1	x	-31%	x	-3%	-23%	7.9µM*
Cc1ccc(S(=O)(=O)n2ccc3cccnc32)cc1	-2%	17%[10 µM]	-100*	-9%	-8%	3%
CCC(CO)Nc1ccc(-c2nn(C)c(=O)c3ccccc23)cc1[N+](=O)[O-] (centres undefined)	2%[9.22 µM]	-21%[10 µM]	x	2%	x	1.4µM*
O=C(Nc1ccc2oc(=O)ccc2c1)c1cc2ccccc2o1	3%	-41%[10 µM]	-119*	-6%	u	-3%
CC(C)N(Cc1nccn1C)C(=O)CC1C(=O)NCCN1Cc1ccccc1C(F)(F)F (centres undefined)	4%	-21%	x	22%	x	40µM*
CC(=O)c1ccc(NC(=O)C2CC(=O)N(C(C)C)C2)cc1 (centres undefined)	24%	19%[10 µM]	x	4%	x	10%
CCC(CC)C(=O)Nc1cc(C(=O)NCCc2ccccc2)ccc1Cl	28%	1%	28	-7%	-1%	26%
Cc1ccc(S(=O)(=O)NC(CN2CCOCC2)=NCCNS(=O)(=O)c2ccccc2)cc1	12%	7%[10 µM]	17	-23%	-13%	2.5µM*
COc1ccc(-c2csc(NC(=O)CSc3nnc(Nc4ccccc4C)s3)n2)cc1	-8%[9.22 µM]	-22%	x	17%	x	25µM*
COc1ccccc1-c1noc(-c2ccco2)n1	0%	-25%[10 µM]	-118*	8%	-5%	-6%
Cc1nc(-n2ncc(C#N)c2N)c2c3c(sc2n1)CCC3	-3%[9.22 µM]	5%	2	-2%	-19%	9%
O=C(c1ccc(F)cc1F)C1CCN(c2ccc([N+](=O)[O-])cn2)CC1	-1%[9.22 µM]	5%[10 µM]	x	-11%	x	20µM*
CCOc1cccc2cc(C(=O)Nc3nccs3)c(=O)oc12	16%	-10%	4	5%	-4%	1%
COc1ccccc1CC(NC(C)=O)C(=O)NC1CCN(C(=O)c2ccc([N+](=O)[O-])cc2)CC1 (centres undefined)	0%	3%[10 µM]	89	0%	-1%	8%
COCCN=C1Sc2nc3ccc(C)cc3cc2CN1Cc1ccco1	u	-12%	9	-9%	-20%	25µM*
CN(C)/C=C/C(=O)/C=C/c1cn(-c2ncc(C(F)(F)F)cc2Cl)c2ccccc12	-26%	-30%[10 µM]	u	40%	14µM*	-5%
COc1ccc(-c2nc(-c3ccccc3)c(Nc3c(C)cccc3C)o2)cc1	x	-46%	x	-4%	-11%	2%
O=C(c1cccc(Br)c1)N1CCCC1	0%	10%[10 µM]	12	0%	18µM*	9%
SMILES	HTT aggregate	HTT ATP protect	PNC inhibitor	RGS12 GoLoco inh	HPGD inh	ALDH1A1 inh
Cn1c(=Nc2ccc(N3CCOCC3)cc2)ccc2ccccc21	-2%	-5%	34	0.32µM*	-9%	7%
CCc1ccc2[nH]c(=O)c(CN(CCN3CCOCC3)C(=O)Nc3ccccc3F)cc2c1	15%	-15%	-86*	8%	-5%	-3%
Cc1onc(-c2ccccc2)c1C(=O)Nc1nc2c(s1)CCCC2	-1%	-17%	36	-1%	-14%	u
CCOc1ccc(C(=O)Cc2ccc3oc(C(=O)O)cc3c2)c(O)c1	17%	-14%[10 µM]	5	-6%	7.9µM*	u
Cc1ccc(Nc2nc3ccccc3s2)cc1	18%	x	42	-4%	-8%	6%
COc1ccc(N=CC2=C(O)CC(c3ccccc3)CC2=O)c(OC)c1 (centres undefined)	23%	x	38	41%	-11%	14µM*
Cc1ccc(-c2nnc3sc(CCc4ccccc4)nn23)cc1	-9%	8%	-19	-30%	14µM*	3.5µM*
C[C@@H](C1[C@@H](O)CC2C3C=CC4C[C@@H](O)CC[C@]4(C)[C@H]3CC[C@@]21C)[C@@H]1CCCCN1 (some centres undefined)	x	1%	x	0%	-8%	4%
NC(=O)CCCCC1CCSS1 (centres undefined)	2%	4%	x	12%	x	x
COc1ccc(NC(=O)N2CCCC2)cc1OC	30%	12%	-109*	-23%	-11%	3%
O=C(CSc1nnnn1C1CCCCC1)Nc1cccc(NC(=O)c2ccco2)c1	2%	3%[10 µM]	16	-6%	-14%	28µM*
Cc1ccc(C(=O)N2CCN(C)CC2)cc1S(=O)(=O)N1CCCCC1	10%	4%	-5	-12%	-21%	u
COC(=O)[C@@]1(Cc2ccc(OC)cc2)[C@H]2c3cc(C(=O)N4CCCC4)n(Cc4ccc(Cl)c(C(F)(F)F)c4)c3C[C@H]2CN1C(=O)c1ccccc1	x	10µM*	x	4%	-9%	-4%
CCOC(=O)c1c(NC(=O)CSc2nc3ccccc3o2)sc(C)c1C	-15%	-51%	u	26%	-13%	-11%
CCCN(CCC)S(=O)(=O)c1cccc(C(=O)Nc2ccc3c(c2)OCO3)c1	-6%	15%	28	8%	-16%	3.2µM*
CC(=O)Nc1ccc(OCc2nnc(-c3ccc(Cl)cc3)o2)cc1	-2%	0%	x	5%	x	-5%
OC(CCN1CCCCC1)(c1ccccc1)C1CCCCC1 (centres undefined)	4%	u	132	-5%	-3%	11%
O=C(CNC(=O)c1ccc(S(=O)(=O)N2CCCC2)cc1)N/N=C/c1c(Cl)cccc1Cl	11µM*	-14%[10 µM]	-13	1%	-16%	u
Cn1c(=O)[nH]c2sc3c(c2c1=O)CC(C)(C)OC3	-7%	5%	u	9%	u	0%
CC(C)(C)C(=O)NC(=S)NNC(=O)c1ccc(-c2ccccc2)cc1	8.9µM*	u	x	6%	x	-1%
Cc1nnc(NC(=O)CCNC(=O)c2ccccc2Cl)s1	2%	22%[10 µM]	x	14%	x	4%
Nc1cccc2cc(S(=O)(=O)Nc3ccc(C(=O)O)cc3)ccc12	x	-10%[10 µM]	x	-2%[14.2 µM]	-20%	-4%[13.5 µM]
